Experimental findings from PubChem BioAssay (NCATS) are described below.

Test [1] can be described thus: qHTS assay to identify small molecule inhibitors of chordoma cells - UCH-2 (AID 1259356). Also: series mostly up to about 46 µM. In general terms: qHTS replaces the single test concentration by a dilution series.
Test [2] can be described thus: P-glycoprotein substrates identified in KB-8-5-11 adenocarcinoma cell line, qHTS therapeutic library screen (AID 1346987). Also: nearly all actives have a fitted effect of over 65% in size. Also: potency is read from the fitted curve at half-maximal effect. The procedure, abridged:
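In this qHTS, P-gp-rich KB-8-5-11 cells received library compounds across a concentration range. Viability was quantified by luminescence after 72 h at 37 degree C.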

Test [3] can be described thus: qHTS assay to identify small molecule inhibitors of chordoma cells - UCH-1 (AID 1259355). Also: nearly all actives have a fitted effect of over 55% in size. Also: potency is read from the fitted curve at half-maximal effect; series mostly up to about 46 µM. In outline: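 800 cells/well, overnight attach; compounds pinned at 15 concs, then auranofin/camptothecin/doxorubicin/rubitecan/topotecan combo added; 48hr 37 C, 5% CO2; CellTiter-Glo, 30min RT, luminescence.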

Inconclusive results are not listed. Entries that show only a call come without a potency. The source made the active and inactive calls. Calls follow the shape of the dose curve; as a rule, active = well fitted curve in the direction sought with a large enough effect; inconclusive = small, poorly fitted or top-dose-only effect, or another doubt; inactive = no such curve, though single readings can be large; an effect the other way counts as inactive or inconclusive.

For the compound `CC(=O)Oc1cc(C)c(OC(C)=O)c2ccccc12`, the Potency result in test [1] and in test [2] was “inactive” in each case.
Regarding `CC[C@@H](C(=O)[C@@H](C)[C@@H](O)[C@H](C)CCc1ccc(C)c(O)c1C(=O)O)[C@H]1O[C@](CC)([C@H]2CC[C@](O)(CC)[C@H](C)O2)C[C@@H]1C`, the Potency result in test [1] was “inactive”.
For `OCC(S)CS` (stereo not given), the Potency result in test [1] was “inactive”.
With `N[C@H](C(=O)O)[C@@H]1CC(Cl)=NO1`, the Potency result in test [1] is “inactive”. The Potency in test [2] was 4.11 µM (active).
Take `CC(=O)OCC(=O)[C@@]1(O)CC[C@H]2[C@@H]3C[C@H](C)C4=CC(=O)C=C[C@]4(C)[C@H]3[C@@H](O)C[C@@]21C`: the Potency entry in test [1] and in test [2] was “inactive” in each case.
As to `CCCCC(C)(O)C/C=C/[C@H]1[C@H](O)CC(=O)[C@@H]1CCCCCCC(=O)OC` (stereo not given in full), the Potency entry in test [1] was “inactive”.
Turning to `O=C(Nc1cccc(C(F)(F)F)c1)c1cc(Br)cc(Br)c1O`, the Potency in test [3] was 12.6 µM (active); in test [2], 1.3 µM (active).
With `CO[C@H]1C=CO[C@@]2(C)Oc3c(C)c(O)c4c(O)c(c5c(c4c3C2=O)=NC2(CCN(CC(C)C)CC2)N=5)NC(=O)/C(C)=C\C=C/[C@H](C)[C@H](O)[C@@H](C)[C@@H](O)[C@@H](C)[C@H](OC(C)=O)[C@@H]1C`, the Potency result in test [1] is “inactive”.
For `NCc1ccccc1CC(=O)N[C@@H]1C(=O)N2C(C(=O)O)=C(CSc3nnnn3CC(=O)O)CS[C@H]12`, the Potency result in test [1] and in test [2] was “inactive” in each case.
Consider `C[C@H]1C[C@H]2[C@@H]3CCC4=CC(=O)C=C[C@]4(C)[C@@]3(F)[C@@H](O)C[C@]2(C)[C@@]1(O)C(=O)CO`, for which the Potency result in test [1] and in test [2] was “inactive” each time.
Turning to `O=C1CSC2(CCN(CCCN3c4ccccc4Sc4ccc(Cl)cc43)CC2)N1`, the Potency result in test [1] is “inactive”.
For `C=CCSSSCC=C`, the Potency entry in test [1] and in test [2] was “inactive” in each case.
Take `CC(=O)N[C@@H](CC(=O)N[C@@H](CCC(=O)O)C(=O)O)C(=O)O`: the Potency entry in test [1] is “inactive”.
As for `CC1(C)S[C@@H]2[C@H](NC(=O)Cc3ccccc3)C(=O)N2[C@H]1C(=O)O`, in test [1], the Potency entry was “inactive”.
In the case of `Nc1c(N=Nc2ccc(-c3ccc(N=Nc4cc(S(=O)(=O)O)c5ccccc5c4N)cc3)cc2)cc(S(=O)(=O)O)c2ccccc12`, the Potency entry in test [3] and in test [2] was “inactive” throughout.
On to `O=C(O)C1CCCN1` (stereo not given), for which the Potency result in test [1] and in test [2] was “inactive” each time.
`CCC(=O)NCCC1CCc2ccc3c(c21)CCO3` (stereo not given): the Potency result in test [1] was “inactive”.
Consider `CC[C@@]1(O)C(=O)OCc2c1cc1n(c2=O)Cc2cc3c([N+](=O)[O-])cccc3nc2-1`, for which the Potency is 0.794 µM (active) in test [3] and 16.4 µM (active) in test [2].
As for `IC(I)I`, the Potency result in test [1] and in test [2] was “inactive” throughout.
Regarding `O=CCCCC=O`, the Potency result in test [1] and in test [2] was “inactive” each time.
With `CC(C)=O`, the Potency result in test [1] is “inactive”.
With `C=C(NC(=O)C(=C)NC(=O)c1csc(C2=N[C@@H]3c4csc(n4)[C@H]4NC(=O)c5csc(n5)[C@H]([C@](C)(O)[C@@H](C)O)NC(=O)[C@H]5CSC(=N5)C(=CC)NC(=O)C([C@@H](C)O)NC(=O)c5csc(n5)[C@]3(CC2)NC(=O)[C@H](C)NC(=O)C(=C)NC(=O)[C@H](C)NC(=O)C([C@@H](C)CC)NC2C=Cc3c([C@H](C)O)cc(nc3C2O)C(=O)O[C@@H]4C)n1)C(N)=O` (stereo not given in full), the Potency result in test [1] and in test [2] was “inactive” in each case.
